Reference: PubChem BioAssay (NCI)
“And” between values parts separate entries of the source, which are not always exact repeats. Identical values can stand only once. The panel holds about 83,000 compounds, 20% with a hit somewhere; the sample as a whole holds those more often.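 Single-dose data. Exposure time 48 hours. Values below 10 considered active.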 The source made the active and inactive calls.

Test system: MOLT-4 leukemia
Assay: NCI-60 one-dose screen, 48 h (100 = growth as untreated, 0 = no growth, -100 = all killed)
Settings: 10 µM unless noted

Structure (SMILES) | growth
CCN(CC)C(=O)c1cccnc1 | 92.8% (inactive)
CN1CCN(CCC=C2c3ccccc3Sc3ccc(S(=O)(=O)N(C)C)cc32)CC1 | 46.3% (inactive) and 28.2% (inactive)
Oc1nc(NCCc2ccccc2)sc1/C=C1\C=Nc2ncccc21 | 8.59% (active) and 11.4% (inactive)
COc1cc2nc(N3CCN(C(=O)C4COc5ccccc5O4)CC3)nc(N)c2cc1OC (stereo unspecified) | 91.1% (inactive) and 66.1% (inactive) and 94.4% (inactive)
c1ccc2cc(C[n+]3ccn(Cc4ccc5ccccc5n4)c3)ccc2c1 | 0.992% (active) and 34% (inactive)
COc1ccc(Cn2c(NCCN=C(N)N)nc(=O)n(Cc3ccc(F)cc3)c2=O)cc1 | 84.6% (inactive) and 88.4% (inactive)
O=C(N/N=C/c1cccc2ccccc12)C1CC1 | 67.1% (inactive) and 113% (inactive)
CC(C)CNC(=O)c1ccccc1C(=O)NC1(C(=O)NCC(C)C)CCCC1 | 102% (inactive) and 88.6% (inactive)
Cn1c(=O)n(-c2ccc(C(C)(C)C#N)cc2)c2c3cc(-c4cnc5ccccc5c4)ccc3ncc21 | -5.74% (active) and -20.5% (active)
CN(C)c1ccc(C(Cc2ccc3ccccc3n2)Cc2ccc3ccccc3n2)cc1 | 11.4% (inactive) and 74.6% (inactive)
Cc1ccc(S(=O)(=O)Nc2ccc3cc([N+](=O)[O-])ccc3c2[N+](=O)[O-])cc1 | 82.8% (inactive) and 63% (inactive)
